Results: PubChem BioAssay (EPA / NIEHS)
Values joined by “and” are separate entries in the source; they are usually repeats but may differ in a detail not shown here. Equal values may be shown once. Inconclusive results are not listed. Some structures have more than one record in an assay (separate samples or runs), and their calls can disagree. Active and inactive are the calls of the source. How the source made its calls: active means hit-call score of the fitted dose curve at least 0.9, where 1 is the maximum; inconclusive means response in the unintended direction; inactive means score below 0.9.

The compounds below were run against Cellular tumor antigen p53 (Homo sapiens) (UniProt P04637) (assay: TOX21_p53_BLA_p2_ratio: Tox21 HCT-116 p53 Agonism Beta-lactamase Assay, Ratio, Phase 2 (AID 2283592)).
Cellular tumor antigen p53 (Homo sapiens), sequence (P04637 whole entry, looked up, the tested form may be a part): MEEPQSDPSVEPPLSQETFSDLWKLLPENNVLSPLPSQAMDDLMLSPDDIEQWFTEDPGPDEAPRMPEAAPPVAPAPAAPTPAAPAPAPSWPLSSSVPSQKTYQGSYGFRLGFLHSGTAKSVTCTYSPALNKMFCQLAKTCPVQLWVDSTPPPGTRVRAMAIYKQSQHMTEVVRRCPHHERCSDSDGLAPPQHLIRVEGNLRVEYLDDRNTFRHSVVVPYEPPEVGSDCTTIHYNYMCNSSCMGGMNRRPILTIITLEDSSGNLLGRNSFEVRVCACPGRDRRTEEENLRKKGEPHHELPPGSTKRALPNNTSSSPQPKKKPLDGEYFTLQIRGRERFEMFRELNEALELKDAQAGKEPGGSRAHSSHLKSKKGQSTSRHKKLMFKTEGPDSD
Text: TOX21_p53_BLA_p2 is a cell-based, single-readout assay that uses HCT116, a human intestinal cell line, […] in a 1536-well plate.TOX21_p53_BLA_p2_ratio is an assay readout measuring reporter gene via receptor activity and designed using inducible reporter (beta lactamase induction) detected with GAL4 b-lactamase reporter gene. The signal is derived from the ratio of cleaved (ch2) to uncleaved (ch1) reporter gene substrate used as the measure of target activity.Data from the assay component TOX21_p53_BLA_p2_ratio was analyzed into 1 assay endpoint. This assay endpoint, TOX21_p53_BLA_p2_ratio, was analyzed in the positive analysis fitting direction relative to DMSO as the negative control and baseline of activity. Using a type of inducible reporter, gain-of-signal activity can be used to understand changes in the reporter gene as they relate to the gene TP53. Furthermore, this assay endpoint can be referred to as a primary readout, because this assay has produced multiple assay endpoints and this ratio serves a reporter gene function to understand target activity. To generalize the intended target to other relatable targets, this assay endpoint is annotated to the DNA binding intended target family, where the subfamily is tumor suppressor.
Thawing Method: Place 14 mL of pre-warmed thaw medium into a 15 mL of conical tub. Remove the vial of cells to be thawed from liquid nitrogen and thaw rapidly by placing at 37C in a water bath with gentle agitation for 1-2 minutes. Decontaminate the vial by wiping with 70% ethanol before opening in a biological safety cabinet. Transfer the vial contents drop-wise into 14 mL of thaw medium in a sterile 15-mL conical tub. Centrifuge cells at 900 rpm for 4 minutes and resuspend in thaw medium. Transfer contents to the T75 tissue culture flask containing Thaw Medium and place flask in a humidified 37C/5% CO2 incubator. Switch to growth medium at first passage.Propagation Method: Aspirate medium, rinse once in DPBS, add 0.25% Trypsin/EDTA and swirl to coat the cell evenly. Add an equal volume of Growth Medium to inactivate Trypsin after 2-3 minutes incubation at 37C. Centrifuge cells at 900 rpm for 4 minutes and resuspend in growth medium. Cell should be passage or fed at least twice a week.Assay Protocol: Harvest cells from culture in growth medium and resuspend in assay medium. 2.2 Dispense 4000 cells/5 uL/well into 1536-well black/clear bottom plates using a Multidrop dispenser. After the cells were incubated at 37C for 5 hours, 23 nL of compounds dissolved in DMSO were transferred to the assay plate by a PinTool resulting in a 217-fold dilution. Incubate the plates for 16 hours at 37C, 5% CO2. Add 1 uL of 6X LiveBLAzer FRET B/G (CCF4-AM) Substrate Mixture to each well using a BioRAPTR dispenser and incubate the plates at room temperature for 2 hours. Measure fluorescence intensity at 460 and 530 nm emission and 405 nm excitation by an Envision detector. Data is expressed as the ratio of 460nm/530nm emissions. Add 4 uL of Cell-titer Glo to each well using BioRAPTR and incubate the plates at room temperature for 2 hours. Measure fluorescence intensity by a VewLux plate reader.

Row | Structure (SMILES) | outcome | AC50
1 | CC(O)CC(C)(C)O (stereo not given) | inactive | –
2 | O=C(Nc1ccc(Cl)cc1)Nc1ccc(Cl)c(Cl)c1 | – | 3.12 µM (active) and 5.23 µM (active) and 3.82 µM (active)
3 | CC[C@H](NC(=O)c1cc(F)ccc1NS(=O)(=O)c1cccc2cccnc12)c1ccccc1 | inactive | –
4 | CC(C)(c1cc(Br)c(O)c(Br)c1)c1cc(Br)c(O)c(Br)c1 | – | 54.6 µM (active) and 64.2 µM (active) and 60.5 µM (active)
5 | CCCCCCCCOC(=O)c1cc(O)c(O)c(O)c1 | – | 50 µM (active)
6 | O=c1[nH]sc2ccccc12 | inactive | –
7 | CCCCOC(=O)CC(CC(=O)OCCCC)(OC(C)=O)C(=O)OCCCC | inactive | –
8 | CCCCCCCCOc1ccc(C(=O)c2ccccc2)c(O)c1 | inactive | –
9 | OC12N=C(c3ccccc3)SC1Cc1cc(Cl)ccc12 (stereo not given) | – | 71.5 µM (active)
10 | CCCCCCCCCCCC[N+](C)(C)C | – | 14.7 µM (active) and 14.2 µM (active) and 14.1 µM (active)
11 | C[C@]12CC[C@@H]3c4ccc(O)cc4CC[C@H]3[C@@H]1CC[C@H]2O | – | 15.9 µM (active)
12 | CC(C)(C)c1cc(/C=C2\SC(N)=NC2=O)cc(C(C)(C)C)c1O | – | 50.7 µM (active)
13 | Cc1cc2c(cc1C(F)(F)F)N(C(=O)Nc1ccc(Oc3cccnc3C)nc1)CC2 | inactive | –
14 | CN(C)c1ccc(C(=C2C=CC(=[N+](C)C)C=C2)c2ccc(N(C)C)cc2)cc1 | – | 33.6 µM (active) and 32.8 µM (active) and 7.06 µM (active)
15 | CC[C@@H]1C[C@H](N(Cc2cc(C(F)(F)F)cc(C(F)(F)F)c2)C(C)=O)c2cc(C(F)(F)F)ccc2N1C(=O)OC(C)C | inactive | –
16 | CCN(Cc1cccnc1)C(=O)c1cccc(Cl)c1[C@]1(C)C(=O)N(Cc2ccc(OC)cc2OC)c2ccc(Cl)cc21 | – | 43.2 µM (active)
17 | Cc1cccc2ccccc12 | inactive | –
18 | CC(C)(O)c1ccc(CNC(=O)c2cccnc2Oc2ccc3nonc3c2)cc1 | inactive | –
19 | CCCOC(=O)c1cc(O)c(O)c(O)c1 | inactive | –
20 | CC(C)(C)c1csc(-c2cc3cc(OCc4ccccc4CC(=O)O)ccc3o2)n1 | – | 36.2 µM (active)

Row | Structure (SMILES) | outcome | AC50
21 | CCCCCCCCN(C)CCCCCCCC | inactive | –
22 | CN(C[C@@H](CC[N+]12CCC(C3CCCCC3)(CC1)CC2)c1ccc(Cl)c(Cl)c1)C(=O)c1cc(C(F)(F)F)cc(C(F)(F)F)c1 | – | 64.8 µM (active)
23 | CCO[Si](CCCNC(N)=O)(OCC)OCC | inactive | –
24 | CCCC(=O)OCCC(C)C | inactive | –
25 | Clc1cc(Cl)c2c(c1)N=C1CCCCCN1C2 | inactive | –
26 | Cc1ccc(C(C)C)cc1 | inactive | –
27 | CCN(CC)C(=O)c1cc(S(=O)(=O)Cc2ccccc2)c(N2CCC(c3ccccc3)CC2)cc1N(CC)CCN(C)C | inactive | –
28 | COc1ccc2cc(S(=O)(=O)N[C@H](CC(=O)N[C@H](Cc3ccc(CN4[C@H](C)CCC[C@@H]4C)cc3)C(=O)N(C)C(C)C)c3ccc4c(c3)OCO4)ccc2c1 | – | 70.3 µM (active)
29 | CO[C@H]1/C=C/O[C@@]2(C)Oc3c(C)c(O)c4c(O)c(c(/C=N/N5CCN(C)CC5)c(O)c4c3C2=O)NC(=O)/C(C)=C\C=C\[C@H](C)[C@H](O)[C@@H](C)[C@@H](O)[C@@H](C)[C@H](OC(C)=O)[C@@H]1C | inactive | –
30 | O=c1c(-c2ccc(O)cc2)coc2cc(O)cc(O)c12 | inactive | 18 µM (active)
31 | CCCCCCCCCCCO | inactive | –
32 | OCCO | inactive | –
33 | O=C(O)Cn1c(=O)n(Cc2ccc(Br)cc2F)c(=O)c2ccc(Cl)cc21 | inactive | –
34 | CN(C)C(=O)C1(N2CCCCC2)CCN(CC[C@@]2(c3ccc(Cl)c(Cl)c3)CN(C(=O)c3ccccc3)CCO2)CC1 | – | 70.9 µM (active)
35 | NC(=O)c1nc(-c2cccc(-c3cc(F)ccc3OCC(F)(F)C(F)(F)F)c2)n[nH]1 | – | 79.6 µM (active)
36 | c1ccc2n[nH]nc2c1 | inactive | –
37 | CN1C(=O)CC[C@H]1c1cccnc1 | inactive | –
38 | Cc1ccc2oc(CN(Cc3ccccc3)C(=O)Nc3c(F)cc(F)cc3F)c(-c3ccc(Cl)cc3)c2c1 | inactive | –
39 | COc1cc(C(=O)NC2CCN(C)CC2)ccc1Nc1ncc2c(n1)N(C1CCCC1)CC(F)(F)C(=O)N2C | – | 0.00393 µM (active)
